This assay has as its system EPHA2. As to conditions: concentration: 1 μM, replicates: in singlicate; n = 1.
With `O=C(Nc1n[nH]c2cc(-c3cccs3)ccc12)C1CC1` [SB-731284], the “%Inh” value came out at 0%.

As to `CNc1nccc(-c2ccc3c(N)n[nH]c3c2)n1` [GSK2206003], the “%Inh” value came to 0%.

For the compound `COc1cccc(NC(=O)NCCNc2ccnc(Nc3ccc(F)cc3)n2)c1` [GSK1379879], the “%Inh” value worked out at 27%.

For the compound `CN(c1ccc2c(c1)nc(NCc1ccccc1)n2C)c1ccnc(Nc2ccc(CS(C)(=O)=O)cc2)n1.Cl` [GW811603], the “%Inh” value stood at 13%.

As to `Cc1ccc(O)cc1Nc1ccnc2cc(-c3ccc(CN4CCCCC4)o3)ccc12` [GW557777], the “%Inh” value is 94.5%.

In the case of `Cc1cccc(Nc2nc(N[C@H]3CCCC[C@H]3N)ncc2C(N)=O)c1.Cl` [GSK986310], the “%Inh” value is 11%.

On to `c1ccc(Oc2ccc(Nc3ccnc4cc(-c5ccc(CN6CCCCC6)o5)ccc34)cc2)nc1` [GW567143], for which the “%Inh” value was 0%.

Consider `CC(C)c1nc(-c2ccc(F)c(NS(=O)(=O)c3c(F)cccc3F)c2)c(-c2ccnc(Nc3ccc(N4CCOCC4)nc3)n2)s1` [GSK1804250], for which the “%Inh” value is reported as 17%.

In the case of `CCNc1nccc(-c2c(-c3ccc(F)cc3)ncn2C2CCN(C)CC2)n1`, the “%Inh” value is on record as 0%.

Regarding `Fc1cc(Cl)ccc1Nc1ccnc2cc(-c3ccc(CN4CCSCC4)o3)ccc12` [GW560106], the “%Inh” value was 31%.

Consider `NCCC(NC(=O)c1cc(Br)c(-c2ccnc3[nH]ccc23)s1)c1ccccc1.O=C(O)C(F)(F)F.O=C(O)C(F)(F)F` (stereo not drawn) [GSK1307810], for which the “%Inh” value was 1%.

As to `Cc1ccc(NC(=O)c2ccc(Cl)c(Cl)c2)cc1-c1ccc(C(=O)Nc2ccncc2)cc1` [GSK1398460], the “%Inh” value is on record as 14%.

(Values after publication PMC5540273 (PLoS ONE, 2017).)
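Also: KINOMEscan kinase panel screen.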
